Compounds without any hit were thinned out: in the full panel of roughly 83,000, 20% have a hit.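 A percent growth of 40 corresponds to 60% growth inhibition; 0 means no net growth; -100 means all cells died. Active threshold: below 10.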 Unmarked numbers belong to inactive results. Active and inactive are the calls of the source.
Key:
Test in all cases: NCI-60 one-dose screen, 48 h (100 = growth as untreated, 0 = no growth, -100 = all killed)
Conditions in all cases: 10 µM
DU-145 prostate = test system: DU-145 prostate
K-562 leukemia = test system: K-562 leukemia
MALME-3M melanoma = test system: MALME-3M melanoma
MDA-MB-231 breast = test system: MDA-MB-231 breast
RXF 393 renal = test system: RXF 393 renal
SF-268 CNS = test system: SF-268 CNS
SF-295 CNS = test system: SF-295 CNS
SF-539 CNS = test system: SF-539 CNS
UACC-257 melanoma = test system: UACC-257 melanoma
M14 melanoma = test system: M14 melanoma
HCT-15 colon = test system: HCT-15 colon
HT29 colon = test system: HT29 colon
SNB-75 CNS = test system: SNB-75 CNS
SNB-19 CNS = test system: SNB-19 CNS
U251 CNS = test system: U251 CNS
PC-3 prostate = test system: PC-3 prostate
SK-MEL-5 melanoma = test system: SK-MEL-5 melanoma
UACC-62 melanoma = test system: UACC-62 melanoma
LOX IMVI melanoma = test system: LOX IMVI melanoma
SK-MEL-28 melanoma = test system: SK-MEL-28 melanoma

Row | SMILES | growth (DU-145 prostate) | growth (K-562 leukemia) | growth (MALME-3M melanoma) | growth (MDA-MB-231 breast) | growth (RXF 393 renal) | growth (SF-268 CNS) | growth (SF-295 CNS) | growth (SF-539 CNS) | growth (UACC-257 melanoma) | growth (M14 melanoma) | growth (HCT-15 colon) | growth (HT29 colon) | growth (SNB-75 CNS) | growth (SNB-19 CNS) | growth (U251 CNS) | growth (PC-3 prostate) | growth (SK-MEL-5 melanoma) | growth (UACC-62 melanoma) | growth (LOX IMVI melanoma) | growth (SK-MEL-28 melanoma)
1 | COc1ccc(N(C)c2cc(C#N)nc3ccccc23)cc1/C=C/C(=O)NO | 16.7% | 4.1% (active) | -56.5% (active) | -73.5% (active) | -82.2% (active) | -30% (active) | -73.8% (active) | -89.6% (active) | -26.2% (active) | 2.45% (active) | -59.4% (active) | -19.5% (active) | -24.6% (active) | -44.5% (active) | -51% (active) | -9.99% (active) | -67.5% (active) | -72.2% (active) | -97.6% (active) | -73.8% (active)
2 | CN1CCCN(Cc2ccc(C(=O)Nc3cccc(Nc4ccc5cc(O)ccc5n4)c3)cc2C(F)(F)F)CC1 | 73.7% | 14.8% | 51% | 34.9% | 60.8% | 62.5% | -68.5% (active) | 41.8% | 59.8% | 47.2% | 14.6% | 27.8% | 32.2% | 81.1% | 33.7% | 51.3% | 32.4% | 88.1% | -100% (active) | -67.9% (active)
3 | CS(=O)(=O)Nc1ccc(-c2ccc3c(c2)ncn3-c2ccc(NC(=O)Nc3ccc(Cl)c(C(F)(F)F)c3)cc2)cc1 | -4.47% (active) | -26% (active) | -80.8% (active) | -84.6% (active) | -57.5% (active) | 2.56% (active) | -77.5% (active) | -88.8% (active) | -57.2% (active) | -95.3% (active) | -91.3% (active) | -84.1% (active) | -42% (active) | -89.3% (active) | -87.4% (active) | -57.5% (active) | -97.7% (active) | -85.8% (active) | -97% (active) | -78.1% (active)
4 | COc1ccc(CCN2C(=O)/C(=C/c3csc(C#N)n3)SC2=S)cc1OC | -10.9% (active) | 1.08% (active) | 2.58% (active) | 95.7% | -1.04% (active) | 99.4% | 98.7% | -1.47% (active) | 13.4% | 2.13% (active) | -45.4% (active) | -48.4% (active) | 71.7% | 80% | 89.8% | 71.6% | 74.2% | 46.8% | -62.7% (active) | 18.9%
5 | COc1ccc2nc(Nc3cccc(NC(=O)c4ccc(CN5CCN(C)CC5)c(C(F)(F)F)c4)c3)ccc2c1 | -32.8% (active) | -70.8% (active) | -91.8% (active) | -82.7% (active) | -75.7% (active) | -55.2% (active) | -97.7% (active) | -99.8% (active) | -83.9% (active) | -50.1% (active) | -83.4% (active) | -73.9% (active) | -39.5% (active) | -96.8% (active) | -77.5% (active) | -8.06% (active) | -100% (active) | -93% (active) | -100% (active) | -96.9% (active)
6 | CCCCCCCCCCCCCCCCCCCC(=O)NCCc1c[nH]c2ccc(OC(=O)NOCCOCCOCCOCCOCCOCCOCCOCCOCCOCCOCCOCCOCCOCCOCCOCCOCCOCCOCCOCCOCCOCCOC)cc12 | 21.4% | 8.69% (active) | 8.02% (active) | -74.1% (active) | 12% | 16.5% | -28.5% (active) | -13.8% (active) | 6.88% (active) | -18.8% (active) | 77.7% | -71.8% (active) | 37.3% | 22.3% | -16.8% (active) | 6.43% (active) | -16.3% (active) | -69.4% (active) | -90.7% (active) | -2.99% (active)
7 | O=C(c1ccc(Cl)cc1)C1[C@H](c2ccc(Br)cc2)[C@@H](c2ccccc2)NC12C(=O)Nc1ccc(Cl)cc12 (stereo partly drawn) | -27.9% (active) | -31.2% (active) | -97.7% (active) | -95.3% (active) | -88.8% (active) | -7.66% (active) | -84% (active) | -58.5% (active) | -49.4% (active) | 6.42% (active) | -87.6% (active) | -49.4% (active) | -4.86% (active) | -8.73% (active) | -80.8% (active) | -30.5% (active) | -68.5% (active) | -87.2% (active) | -100% (active) | -86.9% (active)
8 | COC(=O)CC1CC1C1Cc2c(nc(N(C)S(C)(=O)=O)nc2C(C)C)-c2ccc(F)cc21 (stereo not drawn) | 92.7% | 34.3% | 112% | 69.3% | 79.8% | 93.8% | 72.4% | 96% | 83.8% | 70.4% | 58.7% | 66.9% | 92.3% | 91.2% | 84.9% | 33.9% | 57.2% | 56.5% | 79.1% | 104%
9 | Cc1ccc(NCC(=O)Nn2c(COc3ccccc3)nc3ccccc3c2=O)cc1 | 85.9% | 88.2% | 80.8% | 62% | 51.3% | 49.8% | 58% | 51.4% | 83.6% | 93.3% | 93% | 92.4% | 23.4% | 6.78% (active) | 62.2% | 74.2% | 85.9% | 61.3% | 91.6% | 91.3%
10 | CC(=O)Nc1ccc(-c2cn(-c3cccc(C(=O)Nc4cc(C(F)(F)F)cc(C(F)(F)F)c4)c3)nn2)cn1 | -47.5% (active) | -66.1% (active) | -48.3% (active) | -72.5% (active) | -69.4% (active) | -7.7% (active) | -89.1% (active) | -83.7% (active) | -4.2% (active) | 4.5% (active) | -40.5% (active) | -37.4% (active) | -6.74% (active) | -42.4% (active) | -66.2% (active) | -59.5% (active) | -38.9% (active) | -46.2% (active) | -100% (active) | -46.4% (active)
11 | CCCCCCCCCCCCCCCCCCCC(=O)NCCc1c[nH]c2ccc(OC(=O)CCCC(=O)OCCOOCCOOCCOOCCOOCCOOCCOOCCOOCCOOCCOOCCOOCCOOCCOC)cc12 | 39.8% | 2.22% (active) | 102% | 44.5% | 91.3% | 16.7% | 13.3% | -32.9% (active) | 92.5% | 56.4% | 56% | 63.4% | 110% | 69.1% | -31.3% (active) | 22% | 99.6% | 67.1% | 27.2% | 88%
12 | Cc1nc(Nc2nc(C)c3ccc(OCCN4CCOCC4)cc3n2)[nH]c(=O)c1C | 14.9% | 14.1% | -69.8% (active) | -67.1% (active) | -78% (active) | 9.74% (active) | -29.3% (active) | -61.7% (active) | -14.9% (active) | 18% | -48.7% (active) | -56.9% (active) | 25.9% | -2.34% (active) | 8.71% (active) | 11.5% | -97.1% (active) | -84.6% (active) | -51.7% (active) | -21.3% (active)
13 | COc1cccc2nc(Nc3ccc(F)c(NC(=O)c4ccc(CN5CCN(C)CC5)c(C(F)(F)F)c4)c3)ccc12 | 6.64% (active) | -70.8% (active) | -91.3% (active) | -37.8% (active) | -27.1% (active) | 22.2% | -84% (active) | -93.6% (active) | -66.5% (active) | -12% (active) | -83% (active) | -30.2% (active) | -3.82% (active) | -49.2% (active) | -42.7% (active) | -8.36% (active) | -94.9% (active) | -82.1% (active) | -100% (active) | -84% (active)
14 | CC(=O)Nc1ccc(-n2cnc3cc(-c4ccc(O)cc4)ccc32)cc1F | 34% | 6.14% (active) | 65.6% | 34.7% | -0.397% (active) | 40.6% | 2.75% (active) | -5.18% (active) | 59.8% | 35.5% | 5.21% (active) | -9.81% (active) | 24.1% | 36.2% | 16.7% | 22.8% | 12.5% | 13.9% | 27.8% | 49.4%
15 | COc1cccc(COc2ccc(/C=C3\Oc4cc(O)ccc4C3=O)cc2)c1 | 31.8% | 49.4% | 14.3% | 28.6% | -19.3% (active) | 17.2% | 9.41% (active) | 30% | 70.6% | 35.9% | 42.1% | 81.1% | -22.5% (active) | 36.1% | 50.7% | 67.8% | 24.6% | 82.7% | – | 71.1%
16 | C=C1CCC2C3(C)COC(c4cc(F)cc(F)c4)OC3CCC2(C)C1C/C=C1/C(=O)OCC1O (stereo not drawn) | -52.9% (active) | 12.7% | -78.8% (active) | -63.7% (active) | -73.7% (active) | 36.7% | -82.7% (active) | -90.9% (active) | -85.4% (active) | -64.6% (active) | -34.6% (active) | -29.3% (active) | -45.9% (active) | -78.5% (active) | -95.2% (active) | -32.1% (active) | -88.6% (active) | -15.2% (active) | – | -70.7% (active)
